Assay outcomes as filed in PubChem BioAssay.
The list is not random: actives were taken first. Their share in the collection is about 5.7%.
HepG2 tox = kills HepG2 cells in TGF-b inhibitor counter-screen. 410,000 compounds, 0.76% hits. Potency, µM (series often up to 46.1 µM), usual class: cytotoxic. HepG2 CAGA-GFP viability, ATP luminescence, 18 h. AID 588856
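HepG2 CAGA-GFP cells (1000/well, DMEM with 1% FBS) received compound, then TGF-beta at 500 pg/mL final, and were incubated 18 hours at 37 degrees C. Viability was read by CellTiter-Glo luminescence. Media-only wells were set as complete cell-killing and DMSO as no toxicity.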
TGFb inhibitor = blocks TGF-b signaling; HepG2 CAGA-GFP TGF-b/SMAD3 reporter, GFP fluorescence, 18 h; TGF-beta stimulated, 500 pg/mL final; Potency, µM (doses to about 46.1 µM), hits mostly inhibitors; 410,000 compounds, 1.2% hits; AID 588855; also: nearly all actives have a fitted effect of over 65% in size
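Read-out: total well GFP (ex488/em500-530) summed from mean per-cell fluorescence. Cells: HEPG2 CAGA-GFP, 1% FBS DMEM, 18 h at 37 degrees C with 500 pg/mL final TGF-beta. Unstimulated wells served as the full-inhibition control; stimulated DMSO wells = 0%.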
S2 tox = reduces viability in counter-screen for ATXN expression inhibitors; S2 cells (HEK-293 line with an ATXN2-luciferase reporter) viability, CellTiter-Fluor protease fluorescence, 24 h; Potency, µM (top dose mostly 56.7 µM), most hits filed as cytotoxic; 400,000 compounds, 0.49% hits; also: nearly all actives have a fitted effect of over 40% in size
ATXN2 expr inh = inhibitors of ATXN2 expression; Potency, µM (top dose mostly 57 µM), usual class: inhibitors; HEK-293 ATXN2-luciferase reporter, luminescence, 24 h; 360,000 compounds, 0.72% hits; also: nearly all actives have a fitted effect of over 55% in size
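qHTS (up to 57 uM final) was run with 24 h compound exposure of reporter cells at 37 °C. Each well was multiplexed: SteadyGlo luminescence measured ATXN2-luciferase expression after a fluorogenic Gly-Phe-AFC viability readout (25 uM final).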
IL1B secr inh = inhibitors of inflammasome signaling (IL-1 beta secretion); AID 743279; THP-1 LPS/ATP IL-1B secretion, AlphaLISA, 16 h; active compounds read low; 360,000 compounds, 4.7% hits; activity change, % at 57.5 µM; in the data active = activity change below about -50%; inconclusive = mostly about -30% to -49%
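Secreted IL-1B measured by AlphaLISA bead assay after 16 h compound exposure of THP-1 cells; compounds (final up to 57.5 uM) added 1 h before LPS (250 ng/mL) and ATP (1.25 mM) stimulation; lower signal means less secretion.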
A number is an active result; 0 = inactive; ? = inconclusive; - = not tested or not shown; ! = not active in a repeat; [ ] = dose if it differs, or a comment. Unless noted, calls follow the shape of the dose curve; as a rule, active = well fitted curve in the direction sought with a large enough effect; inconclusive = small, poorly fitted or top-dose-only effect, or another doubt; inactive = no such curve, though single readings can be large; an effect the other way counts as inactive or inconclusive.

SMILES | HepG2 tox | TGFb inhibitor | S2 tox | ATXN2 expr inh | IL1B secr inh
COc1ccc(CN2CCOc3ccc(CN4CCCCC4CO)cc3C2)c(OC)c1 (stereo not drawn) | - | - | 0 | - | -
COc1cc(NC(=O)c2ccc(F)cc2)c(OC)cc1NC(=O)CN1CCCCC1 | 0 | 0 | 0 | 0 | -68
Fc1ccccc1Nc1nc(N2CCOCC2)nc(N2CCOCC2)n1 | 0 | ? | 0 | 0 | 0
Fc1ccc(C(c2nnnn2C2CCCC2)N2CCN(Cc3ccccc3)CC2)cc1 (stereo not drawn) | 0 | 0 | ? | 0 | -53.6
Cc1nc2ccccc2n1CC(O)Cn1c2ccccc2c2ccccc21 (stereo not drawn) | 0 | 0 | ? | ? | -56
O=c1[nH]c(=O)n([C@H]2C[C@H](O)[C@@H](CO)O2)cc1F | 0 | 0 | ? | 7.94µM! | 0
O=C(NC(c1cccnc1)C(F)(F)F)c1cc(COc2ccc3c(c2)CCCC3)on1 (stereo not drawn) | 0 | 11µM | ? | 0 | ?
O=C(NCCc1ccccc1)C(c1cccs1)N(C(=O)CCl)c1ccc(Cl)cc1 (stereo not drawn) | 10µM | 11µM | 5µM | 4.5µM | -98
COC(=O)C1=C(C)N(c2ccc(Cl)cc2)/C(=C/c2ccc(O)cc2)C1=O | 0 | 0 | 0 | 0 | 0
O=C(O)CSCC(=O)Nc1ccc(Cl)cc1C(F)(F)F | 0 | 0 | 0 | 0 | 0
COc1ccc(N2CCN(C(=O)CSc3nnnn3-c3ccc4c(c3)OCCO4)CC2)cc1 | 0 | 0 | 0 | 0 | -59
Cc1cccc(NC(=O)CSc2nc3ccccc3c(=O)n2C)c1 | 0 | 0 | 0 | 0 | -71
COc1ccc(Br)cc1CN(C)CC(=O)NCCc1ccc(S(N)(=O)=O)cc1 | 0 | 0 | 0 | 0 | 0
COc1ccc(CCNc2oc(COc3ccccc3)nc2C#N)cc1 | 0 | 0 | 0 | 0 | 0
COC(=O)c1c(C)oc2ccc(N(C(=O)Oc3ccccc3)S(=O)(=O)c3ccc(Cl)c([N+](=O)[O-])c3)cc12 | 0 | 0 | - | ? | -104.6
CCN(CC)CCCN=C1N[C@@H](c2cccc(F)c2)C(C(=O)OC)=C(C)N1Cc1ccccc1 | 0 | ? | 25µM | 22µM | 0
c1ccc(-c2noc(CN3CCN(C(c4ccccc4)c4ccccc4)CC3)n2)cc1 | 0 | 0 | 0 | 0 | -87
O=C(C1CC1)N1CCC(c2nc(-c3ccc(S(=O)(=O)N4CCCC4)cc3)no2)CC1 | 0 | ? | 0 | 0 | 0
Cc1ccc(/C=N/Nc2ccc3ccccc3n2)o1 | 0 | 0 | - | ? | -107
COc1ccc(-n2cc(-c3ccccc3)c3c(NN4CCOCC4)ncnc32)cc1 | 0 | 0 | - | 0 | -85
CN1CCc2c(sc3c2c(=O)n(-c2ccccc2)c2nnc(SCc4ccc(Cl)cc4)n32)C1 | 0 | 0 | 0 | 0 | -81.0
Cc1ccc(CSc2nc(=O)c3c(C)cc(C)nc3n2C2CC2)cc1 | 0 | ? | - | - | -
COCCNC(=O)c1ccc2c(c1)N(Cc1c(F)cccc1Cl)C(=O)c1ccccc1S2 | 0 | ? | 0 | 0 | -
CC[C@H]1OC(=O)[C@H](C)[C@@H](O[C@H]2C[C@@](C)(OC)[C@@H](O)[C@H](C)O2)[C@H](C)[C@@H](O[C@@H]2O[C@@H](C)C[C@H](N(C)C)[C@@H]2O)[C@](C)(O)C[C@@H](C)C(=O)[C@H](C)[C@@H](O)[C@]1(C)O | - | - | - | 0 | -
CCOC(=O)c1ccc(NC(=O)C2CCCN(S(=O)(=O)c3ccc(F)cc3)C2)cc1 (stereo not drawn) | 0 | 0 | ? | 32µM | -64
SMILES | HepG2 tox | TGFb inhibitor | S2 tox | ATXN2 expr inh | IL1B secr inh
CC(Oc1ccccc1)C(=O)N(CCC1=CCCCC1)c1c(N)n(Cc2ccccc2)c(=O)[nH]c1=O (stereo not drawn) | 0 | 18µM | 0 | 0 | 0
CC(NC(=O)c1ccc(Cl)c(Cl)c1)c1ccc(-c2ccccc2)cc1 (stereo not drawn) | 0 | 0 | 0 | - | 0
Cc1nn(-c2ccccc2)c2c1N(CCCC(=O)NC(C)c1ccccc1)C(=O)CS2 (stereo not drawn) | 0 | ? | ? | 0 | -
CN(C)CCOC1c2ccccc2CCc2ccc3ccccc3c21 (stereo not drawn) | 0 | ? | ? | 0 | -85.7
C[C@]12c3[nH]c4ccc(Cl)cc4c3CCN1C(=O)[C@@H](CC(=O)NCc1ccco1)C[C@@H]2C(=O)N1CCOCC1 | 0 | 0 | 0 | 0 | 0
Cc1ccc(S(=O)(=O)N[C@@H](CC(C)C)C(=O)N2CCC(C(=O)N[C@@H](Cc3ccccc3)C(=O)O)CC2)cc1 | 0 | 0 | 0 | 0 | 0
Cc1cccc(-n2cc(CNCCN3CCOC3=O)c(-c3cccc(F)c3)n2)c1 | 0 | 0 | 0 | 0 | -57
Cc1ccc(SCCNC(=O)CN(c2cccc(C)c2C)S(C)(=O)=O)cc1 | 0 | 0 | 0 | 0 | -
Cc1ccc(-c2csc3ncnc(N4CCc5ccccc5C4)c23)cc1 | 0 | 0 | 0 | 0 | 0
Cc1nc(-c2cccc(S(=O)(=O)N3CCCCC3)c2)cs1 | 0 | ? | 0 | 0 | -89
CC(CNC(=S)Nc1cc(F)cc(F)c1)CSc1ccc(Cl)cc1 (stereo not drawn) | 0 | 18µM | ? | ? | -97
COc1c(C)cc(S(=O)(=O)Nc2cccc(-c3ccc(N4CCOCC4)nn3)c2)c(C)c1C | 0 | 0 | ? | ? | -
Cc1ccccc1NC(=O)CN1C(=O)CCn2nc(-c3cccn3C)cc21 | 0 | 0 | 0 | 0 | -
CCOc1cc(/C=C\[N+](=O)[O-])ccc1OCC(=O)N1CCOCC1 | 0 | ? | ? | ? | -107
CCN(CC)C(=O)CSc1nc2c(sc(=S)n2-c2ccccc2)c(=O)n1Cc1ccco1 | 0 | 0 | 0 | ? | -64
O=C(NNC(=S)NCc1ccccc1)c1ccccc1OC(F)F | 0 | 0 | 0 | 0 | 0
CCC[N+](CC#Cc1ccccc1)(CCC)CC(=O)c1ccc(Cl)cc1 | 0 | 0 | ? | 0 | -71
O=C1C=Cc2cccc3ccc(O)c1c23 | 0 | 0 | 0 | 7.1µM | ?
N#Cc1c(-c2ccc(Cl)cc2)ccnc1N1CCOCC1 | 0 | 0 | 0 | 0 | -57
CC(=O)N1C(=O)c2cccc3cccc(c23)C(=O)N1C(C)=O | 0 | 0 | 0 | 0 | 0
CNc1cc[n+](C)c2ccccc12 | 0 | 0 | - | - | -
Nc1nc(NCCCN2CCOCC2)nc(Nc2cccc(Cl)c2)c1[N+](=O)[O-] | 0 | ? | 0 | ? | -92
COC(=O)c1ccc(CN2CCC3(CCC(CNC(=O)c4ccco4)O3)CC2)cc1 (stereo not drawn) | - | - | 0 | - | -
Cc1ccc(NC(=O)c2c(C)oc3ccc(O)c(CN(C)Cc4ccccc4)c23)c(C)c1 | 0 | - | - | - | -
CCOC(=O)c1cc(-c2ccccc2)n(CCC(=O)N2CCN(c3ccccc3OC)CC2)c1C | 0 | ? | 0 | 0 | ?
CN1CCCC1CCNc1ccc2sc3ccccc3c(=O)c2c1 (stereo not drawn) | 0 | 0 | ? | ? | -66
CCCN1C(C(=O)c2ccccc2)=C(OC(=O)c2ccc(F)cc2)c2ccccc2S1(=O)=O | 0 | 17.8µM | - | - | -
Cc1cccc(C(=O)Nc2ccccc2C(=O)OCc2c(C)noc2C)c1 | 0 | 0 | 0 | 0 | -57.2
c1ccc(-c2cc(NCCN3CCCCC3)c3ccccc3n2)cc1 | 0 | ? | - | 28µM | -99
COc1cc(C(=O)N/N=C(\c2ccccc2)c2ccccn2)cc(OC)c1OC | 0 | 0 | 0 | 2.5µM | 0
